Entries with a potency or affinity are not part of this list. Active and inactive are the calls of the source.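 Rule for the calls: active = fitted half-maximal dose no more than twice the top valid tested dose, for compounds that lower signal; inconclusive = fit invalid, or curve flat with activity between -70 and -30; inactive = potency past limit, curve flat within ±30, or signal increasing.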
Target: NAD-dependent protein deacylase sirtuin-5, mitochondrial (Homo sapiens) (UniProt Q9NXA8)
Assay: SIRT5 deacylase inhibitors, dose response, biochemical, fluorescence imaging, cherry-pick, set 6 (AID 720597);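 note: lower AMC signal can also come from blocking the trypsin step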
Settings: Purified SirT5, succinyl-peptide-AMC/trypsin fluorescence; series mostly up to 15 µM

Chain of NAD-dependent protein deacylase sirtuin-5, mitochondrial (Homo sapiens) (Q9NXA8 whole entry, looked up): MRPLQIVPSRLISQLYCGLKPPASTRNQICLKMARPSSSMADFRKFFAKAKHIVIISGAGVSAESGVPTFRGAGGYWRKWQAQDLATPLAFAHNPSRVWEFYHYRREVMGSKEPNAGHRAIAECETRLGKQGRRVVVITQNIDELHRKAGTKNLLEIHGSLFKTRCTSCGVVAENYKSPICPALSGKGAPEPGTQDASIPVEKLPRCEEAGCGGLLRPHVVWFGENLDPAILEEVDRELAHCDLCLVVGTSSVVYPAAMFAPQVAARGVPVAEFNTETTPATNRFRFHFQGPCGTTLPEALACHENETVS

outcome, inactive:
C[C@H]1CN([C@@H](C)CO)S(=O)(=O)c2ccc(C#Cc3cccc(F)c3)cc2O[C@H]1CN(C)S(=O)(=O)c1ccccc1F
C[C@@H]1CN([C@H](C)CO)S(=O)(=O)c2ccc(/C=C/c3ccccc3)cc2O[C@@H]1CN(C)C(=O)NC1CCCC1
C[C@@H]1CN([C@H](C)CO)S(=O)(=O)c2ccc(C#Cc3cccc(F)c3)cc2O[C@@H]1CN(C)S(=O)(=O)c1ccccc1F
COc1cccc(NC(=O)N2CC(=O)N3[C@H](CO)[C@@H](c4ccc(C#CCC5CCCC5)cc4)[C@@H]3C2)c1
C[C@@H]1CN([C@H](C)CO)S(=O)(=O)c2ccc(C#Cc3cccc(F)c3)cc2O[C@H]1CN(C)S(=O)(=O)c1ccccc1F
COc1ccc(C#Cc2ccc([C@@H]3[C@@H](CO)N4C(=O)CN(C(=O)c5cccnc5)C[C@@H]34)cc2)cc1
C[C@@H](O)C#Cc1ccc2c(c1)O[C@H](CN(C)Cc1ccc(-c3ccccc3)cc1)[C@@H](C)CN([C@@H](C)CO)S2(=O)=O
COCC(=O)N1C[C@@H](C)[C@@H](OC)CN(C)C(=O)c2cc(NC(=O)c3cc(C)on3)ccc2OC[C@H]1C
CN(C)c1ccc2c(c1)[C@H]1C[C@H](CC(=O)NCc3ccc(Oc4ccccc4)cc3)O[C@H](CO)[C@H]1O2
C[C@@H]1CN([C@@H](C)CO)C(=O)c2cccc(NC(=O)c3ccc(-c4nccs4)cc3)c2O[C@@H]1CN(C)Cc1ccc(C(F)(F)F)cc1
COc1ccc(-c2ccc([C@@H]3[C@H]4CN(C(=O)Cc5ccccn5)CC(=O)N4[C@H]3CO)cc2)cc1
